For some assays here: Results with a measured potency or affinity are listed apart. Active and inactive are the calls of the source.
Key:
[1] = Ebola virus entry assay, green fluorescence channel
[2] = Ebola virus entry assay, blue channel fluorescence
[3] = Ebola virus entry assay, green fluorescence channel; remark: listed apart in the source
[4] = Ebola virus entry assay, ratio channel readout
[5] = Ebola virus entry assay, blue channel fluorescence; remark: listed apart in the source
[6] = Ebola virus entry assay, ratio channel
[7] = Ebola virus entry assay, green channel fluorescence
[8] = Ebola virus entry assay, blue channel fluorescence; remark: listed apart in the source
[9] = Ebola virus entry assay, reporter ratio channel; AC50: Channel type: primary unless noted; outcome: Channel type: primary unless noted
[10] = Ebola virus entry assay, blue channel (ratio component)
For efficacy in this document: 0% is about no effect.

CN(C)CCc1c[nH]c2ccc(CS(=O)(=O)N3CCCC3)cc12
inactive: efficacy [1] -14.5% | outcome [2] | outcome [3] | outcome [4] | outcome [5] | outcome [6] | outcome [7] | outcome [8] | outcome [9] | outcome [10]

CCc1nc(N)nc(N)c1-c1ccc(Cl)cc1
inactive: efficacy [1] 26.9% | outcome [2] | outcome [3] | outcome [4] | outcome [6] | outcome [7] | outcome [8]
active: AC50 [5] 39.8 µM | AC50 [9] 39.8 µM

C[n+]1ccccc1/C=N/O
inactive: efficacy [1] -22% | outcome [2] | outcome [3] | outcome [4] | outcome [5] | outcome [6] | outcome [7] | outcome [8] | outcome [9] | outcome [10]

NS(=O)(=O)Cc1noc2ccccc12
inactive: efficacy [1] -13.2% | outcome [2] | outcome [3] | outcome [4] | outcome [5] | outcome [6] | outcome [7] | outcome [8] | outcome [9] | outcome [10]

CCCN1C[C@H](CSC)C[C@@H]2c3cccc4[nH]cc(c34)C[C@H]21
inactive: efficacy [1] 14.5% | outcome [2] | outcome [3] | outcome [4] | outcome [7] | outcome [8]
active: AC50 [5] 11.2 µM | AC50 [6] 7.94 µM | AC50 [9] 7.94 µM

CC(C)NCC(O)c1ccc(O)c(O)c1 (configuration not stated)
inactive: efficacy [1] -9.56% | outcome [2] | outcome [3] | outcome [4] | outcome [5] | outcome [6] | outcome [7] | outcome [8] | outcome [9] | outcome [10]

Nc1nc(=S)c2[nH]cnc2[nH]1
inactive: efficacy [1] -27.5% | outcome [2] | outcome [3] | outcome [4] | outcome [5] | outcome [6] | outcome [7] | outcome [8] | outcome [9] | outcome [10]

COc1nc(N)nc2c1ncn2[C@@H]1O[C@H](CO)[C@@H](O)[C@@H]1O
inactive: efficacy [1] -33.2% | outcome [2] | outcome [3] | outcome [4] | outcome [5] | outcome [6] | outcome [7] | outcome [8] | outcome [9] | outcome [10]

CCOc1ccc2ccccc2c1C(=O)N[C@@H]1C(=O)N2[C@@H]1SC(C)(C)[C@@H]2C(=O)O
inactive: efficacy [1] 20.5% | outcome [2] | outcome [3] | outcome [4] | outcome [5] | outcome [6] | outcome [7] | outcome [8] | outcome [9] | outcome [10]

C[C@](N)(Cc1ccc(O)c(O)c1)C(=O)O
inactive: efficacy [1] 20.7% | outcome [2] | outcome [3] | outcome [4] | outcome [7] | outcome [8]
active: AC50 [5] 15.8 µM | AC50 [6] 22.4 µM | AC50 [9] 22.4 µM

N[C@@H](Cc1cc(I)c(Oc2cc(I)c(O)c(I)c2)c(I)c1)C(=O)O
inactive: efficacy [1] -10% | outcome [2] | outcome [3] | outcome [4] | outcome [5] | outcome [6] | outcome [7] | outcome [8] | outcome [9] | outcome [10]

COc1c(C)c2c(c(O)c1C/C=C(\C)CCC(=O)O)C(=O)OC2
inactive: efficacy [1] 11.2% | outcome [2] | outcome [3] | outcome [4] | outcome [5] | outcome [6] | outcome [7] | outcome [8] | outcome [9] | outcome [10]

CC(=O)N(O)CCCCCNC(=O)CCC(=O)N(O)CCCCCNC(=O)CCC(=O)N(O)CCCCCN
inactive: efficacy [1] -19.8% | outcome [2] | outcome [3] | outcome [4] | outcome [5] | outcome [6] | outcome [7] | outcome [8] | outcome [9] | outcome [10]

CC1(C)S[C@@H]2[C@H](NC(=O)Cc3ccccc3)C(=O)N2[C@H]1C(=O)O (tested in a mixture with another compound)
inactive: efficacy [1] -23.1% | outcome [2] | outcome [3] | outcome [4] | outcome [5] | outcome [6] | outcome [7] | outcome [8] | outcome [9] | outcome [10]

CC(C)(O)c1ccccc1CC[C@@H](SCC1(CC(=O)O)CC1)c1cccc(/C=C/c2ccc3ccc(Cl)cc3n2)c1
inactive: efficacy [1] 12.9% | outcome [2] | outcome [3] | outcome [4] | outcome [5] | outcome [6] | outcome [7] | outcome [8] | outcome [9] | outcome [10]

O=c1n(CCCN2CCN(c3cccc(Cl)c3)CC2)nc2ccccn12
inactive: efficacy [1] 33.5% | outcome [2] | outcome [3] | outcome [4] | outcome [5] | outcome [6] | outcome [7] | outcome [8] | outcome [9] | outcome [10]

CN(CCOc1ccc(NS(C)(=O)=O)cc1)CCc1ccc(NS(C)(=O)=O)cc1
inactive: efficacy [1] 20.2% | outcome [2] | outcome [3] | outcome [4] | outcome [5] | outcome [6] | outcome [7] | outcome [8] | outcome [9] | outcome [10]

COc1ccc(-c2cc(=S)ss2)cc1
inactive: efficacy [1] -17.7% | outcome [2] | outcome [3] | outcome [4] | outcome [5] | outcome [6] | outcome [7] | outcome [8] | outcome [9] | outcome [10]

COC(c1ccccc1)(c1ccccc1)[C@H](Oc1nc(C)cc(C)n1)C(=O)O
inactive: efficacy [1] -17.9% | outcome [2] | outcome [3] | outcome [4] | outcome [5] | outcome [6] | outcome [7] | outcome [8] | outcome [9] | outcome [10]

CC(=O)O[C@]1(C(C)=O)CC[C@H]2[C@@H]3C=C(C)C4=CC(=O)CC[C@]4(C)[C@H]3CC[C@@]21C
inactive: efficacy [1] 20% | outcome [2] | outcome [3] | outcome [4] | outcome [5] | outcome [6] | outcome [7] | outcome [8] | outcome [9] | outcome [10]
